For 108 molecules, Potency results are on record in PubChem BioAssay AID2289 (National Center for Advancing Translational Sciences (NCATS), 2010).

The campaign covered roughly 340,000 compounds. About 3,300 (0.97%) were called active. Not shown: some 9% with an inconclusive outcome. Calls come from the whole dose curve; as a rule, active = well fitted inhibition curve with a large enough effect; inconclusive = small, poorly fitted or top-dose-only effect, or effect the other way; inactive = flat fitted curve, though single readings scatter. Some of the results follow.
Potency is the fitted concentration of half-maximal effect.

This experiment in a line: qHTS Assay for Modulators of miRNAs and/or Inhibitors of miR-21. Note: nearly all actives have a fitted effect of over 55% in size. Conditions: HeLa miR-21-FLuc reporter, luciferase luminescence, 48 h; actives lower the signal. The procedure, abridged: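 Using DMEM plus 10% FBS, HeLa miR-21-FLuc cells are incubated with test compounds (final up to about 40uM) for 48 hours; firefly luciferase signal is then imaged following reagent-mediated lysis.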
(Quantitative high-throughput screening tests each substance at several concentrations.)
Regarding `Cc1ccc(S(=O)(=O)/N=C(/NNC(=O)c2cccc(Cl)c2)c2ccccc2)cc1`, the Potency is 1.85 µM (active).

For the molecule `CC(=O)NCCC1CCCCN1C(=O)c1cc(COc2cc(C)ccc2C)on1` (stereo not drawn), the Potency was 7.36 µM (active).

As to `Cc1cccc(NC(=S)NNC(=O)c2csc(C(C)C)c2)c1`, the Potency is 3.69 µM (active).

`CC(=O)c1ccc(OCc2cc(C(=O)N3CCOCC3)no2)cc1`: the Potency is 18.5 µM (active).

For `Cc1ccc2nc(-c3ccc(NC(=O)C(C)N4C(=O)c5ccccc5C4=O)cc3)sc2c1` (stereo not drawn), the Potency was 1.17 µM (active).

Consider `O=C(Nc1ccccc1)Nc1ccc2ccccc2c1`, for which the Potency was 2.93 µM (active).

Take `Cc1ccc2sc(-c3ccc(NC(=O)CCN4C(=O)c5ccccc5C4=O)cc3)nc2c1`: the Potency is 0.104 µM (active).

Regarding `CCOc1ccc2c(c1)C(c1ccc(C)cc1)=NNC(c1ccc(C)cc1)=N2`, the Potency was 8.26 µM (active).

As to `O=C(O)c1ccc(N/N=C/c2ccc(-c3ccccc3Cl)o2)cc1`, the Potency was 0.293 µM (active).

`Cc1ccc(Nc2nc(-c3ccncc3)cs2)cc1`: the Potency is 0.656 µM (active).

As for `CC(=O)N(c1nnc(-c2cccc(C)c2)s1)C1CCCC1`, the Potency was 8.26 µM (active).

For `Cc1cccc(NC(=S)NNC(=O)c2csc(C)c2)c1`, the Potency is 2.93 µM (active).

Turning to `N#Cc1ccc(-c2csc(NC3=NCCCCC3)n2)cc1`, the Potency was 6.56 µM (active).

For the molecule `Cc1ccc2nc(-c3ccc(NC(=O)CSc4nc(N)cc(=O)[nH]4)cc3)sc2c1`, the Potency is 8.26 µM (active).

For `CCc1ccc2nc(N3C(=O)C(O)=C(C(=O)c4ccco4)C3c3cccs3)sc2c1` (stereo not drawn), the Potency is 6.56 µM (active).

On to `COc1cc(N/N=C/c2ccc(N(C)C)cc2)ncn1`, for which the Potency was 0.208 µM (active).

`CCCCCNc1nc(-c2ccccc2)cs1`: the Potency is 1.65 µM (active).

As for `Cc1ccc(NC(=O)NC(=O)N(C2CCCCC2)S(=O)(=O)c2ccccc2)cc1`, the Potency is 16.5 µM (active).

As to `Cc1ccnc(Nc2nc(-c3ccc(O)c(O)c3)cs2)c1`, the Potency is 4.65 µM (active).

On to `CCc1ccc(C(=O)Nc2cc(C)ccc2F)s1`, for which the Potency is 6.56 µM (active).

Turning to `Oc1ccc(-c2csc(Nc3ncccn3)n2)cc1O`, the Potency was 5.85 µM (active).

In the case of `COc1ccccc1OCCCn1c(=O)sc2ccccc21`, the Potency is 9.27 µM (active).

Consider `COc1cccc(/C(C)=N/N=C(\C)c2cccc(OC)c2)c1`, for which the Potency is 4.14 µM (active).

Turning to `Cc1ccc(NC(=O)c2ncn(-c3ccccc3)n2)cc1Cl`, the Potency was 3.29 µM (active).

Take `Nc1ccccc1C(=O)NNC1=C(C(=O)C(F)(F)F)CCC1`: the Potency was 5.21 µM (active).

Regarding `Cc1cccc(Nc2nc3c(s2)CCCC3)c1`, the Potency was 2.07 µM (active).

As to `O=C(CCCOc1ccc(Cl)cc1Cl)Nc1ccccn1`, the Potency is 11.7 µM (active).

As to `Cc1ccc(Cn2nnc3c(=O)[nH]c(C4CCCN(S(=O)(=O)c5ccccc5)C4)nc32)cc1` (stereo not drawn), the Potency is 18.5 µM (active).

Consider `CCc1ccc2oc(-c3cc(N)cc(C)c3O)nc2c1`, for which the Potency was 2.93 µM (active).

As to `CC1=NN(C(N)=S)C(=O)C1N=Nc1ccc(C)cc1C` (stereo not drawn), the Potency was 3.69 µM (active).

For the molecule `CC1=NN(C(N)=S)C(=O)C1N=Nc1ccc(Br)cc1` (stereo not drawn), the Potency is 1.31 µM (active).

With `Nn1c(SCc2ccccc2)nc2ccccc21`, the Potency was 4.14 µM (active).

Consider `O=C(/C=C\Nc1ccc2c(c1)OCO2)c1ccc(Cl)s1`, for which the Potency was 0.464 µM (active).

`Clc1ccc(-c2cnc(Oc3ccccc3)nc2)cc1`: the Potency was 2.07 µM (active).

With `O=C(COc1ccccc1Br)Nc1ccc2c(c1)OCCCO2`, the Potency is 0.927 µM (active).

For the molecule `COc1cc(NC(=O)c2ccccc2Cl)ccc1NC(=O)c1ccco1`, the Potency is 2.93 µM (active).

Regarding `Nc1nc(-c2cc3ccccc3o2)cs1`, the Potency was 2.33 µM (active).

For the molecule `c1ccc(SCc2nc(-c3ccccn3)no2)cc1`, the Potency is 2.82 µM (active).

As for `CN(C)c1ccc(-n2cccc2/C=N/n2cnnc2)cc1`, the Potency was 8.26 µM (active).

Turning to `COc1ccc2nc3oc(C(=O)N4CCCCC4)cc3cc2c1`, the Potency is 1.04 µM (active).

Consider `CCOC(=O)CSc1nc2cc(OCC)ccc2cc1C#N`, for which the Potency was 4.65 µM (active).

As for `O=c1c2c3c(sc2nc(NCCO)n1Cc1ccco1)CCCCC3`, the Potency was 16.5 µM (active).

With `CN(C)c1ccc(/C=C2\CCCCC2=O)cc1`, the Potency is 2.07 µM (active).

Turning to `Cc1ccccc1-c1nnc(SCc2ccccc2)o1`, the Potency is 5.21 µM (active).

Turning to `CCOC(=O)c1ccc(-c2ccc3c(c2)CCC3)nc1C`, the Potency was 1.85 µM (active).

Regarding `Cc1cccc(-n2nnc(-c3nc(-c4cccs4)no3)c2N)c1C`, the Potency was 0.0927 µM (active).

Regarding `COc1cc(CNc2ccc(NC(C)=O)cc2)ccc1OCc1ccccc1C`, the Potency was 7.36 µM (active).

For `O=[N+]([O-])c1ccccc1-c1nc(-c2ccc(Br)o2)no1`, the Potency is 1.47 µM (active).

As for `CCC(=O)N1CCc2cc(CNS(=O)(=O)c3ccccc3F)ccc21`, the Potency was 6.56 µM (active).

In the case of `Cc1nn(C(=O)c2cccs2)c(N)c1-c1ccccc1`, the Potency is 5.21 µM (active).

Regarding `CCn1c(C)cc(/C=C2/SC(=S)NC2=O)c1C`, the Potency was 10.4 µM (active).

Take `COc1cccc(CN=C2Nc3ccccc3CS2)c1`: the Potency was 4.65 µM (active).

With `Cc1cccc(NC(=O)CCCc2ccccc2)c1`, the Potency was 7.36 µM (active).

As for `CN(C(=O)c1ccco1)c1nc(-c2ccccc2)cs1`, the Potency was 1.85 µM (active).

As to `COc1ccc2oc(=N)c(C(=O)Nc3ccccc3Cl)cc2c1`, the Potency is 0.414 µM (active).

For `O=C(Nc1ccc2c(c1)CCC2)c1ccc(Br)s1`, the Potency is 0.261 µM (active).

Turning to `O=C1CN(c2nc(-c3cccs3)nc3sc4c(c23)CCCC4)CCN1`, the Potency was 10.4 µM (active).

With `O=C(NCCCn1ccnc1)c1cc(-c2ccccc2)on1`, the Potency was 16.5 µM (active).

Consider `COc1ccc(-c2c(C)nn(-c3ccccc3)c2N)cc1`, for which the Potency was 5.21 µM (active).

Consider `O=C(c1cnsn1)N1CCC(CO)(Cc2cccc(F)c2)CC1`, for which the Potency was 14.7 µM (active).

`CCCC(=O)OCC(=O)Nc1ccc(N=Nc2ccccc2)cc1`: the Potency is 3.69 µM (active).

For the molecule `Fc1cccc(NCc2ccccc2-c2nnc(-c3ccccc3Cl)o2)c1`, the Potency was 1.04 µM (active).

With `CCN(CC)C(=O)c1cc2sc3ccccc3c2s1`, the Potency was 3.29 µM (active).

In the case of `COc1ccc(C(=O)Nc2nnc(SCC(=O)Nc3ccc(NC(C)=O)cc3)s2)c(OC)c1`, the Potency is 0.0656 µM (active).

Consider `O=C(CNC(=O)c1ccc(F)cc1)c1ccc(Cl)cc1`, for which the Potency is 3.69 µM (active).

As to `COc1ccc2nc(SCc3ccccc3)nc(C)c2c1`, the Potency is 1.17 µM (active).

In the case of `O=C(Nc1ccccc1O)c1ccc(NC(=O)C2CC2)cc1`, the Potency is 6.56 µM (active).

`CCC(=O)Nc1ccc2c(c1)ncn2-c1ccc(C)cc1`: the Potency was 5.21 µM (active).

Regarding `Clc1ccccc1-c1nnc(-c2ccccc2Cl)o1`, the Potency was 3.69 µM (active).

Take `COc1ccc(-c2cn3ccccc3n2)cc1[N+](=O)[O-]`: the Potency was 2.33 µM (active).

`CN1/C(=C\C(=O)c2cccc([N+](=O)[O-])c2)Sc2ccccc21`: the Potency is 0.329 µM (active).

As to `COc1ccc(C2CC(=O)N(C)c3ccccc3S2)cc1OC` (stereo not drawn), the Potency is 18.5 µM (active).

As to `O=S(=O)(Nc1ccc(-c2nc3cccnc3s2)cc1)c1ccccc1F`, the Potency is 13.1 µM (active).

In the case of `Cc1cccc2sc(NC(=O)C3CCCO3)nc12` (stereo not drawn), the Potency is 13.1 µM (active).

Take `Cc1ccc(C(=O)C(C)OC(=O)c2ccccc2[N+](=O)[O-])cc1` (stereo not drawn): the Potency is 4.65 µM (active).

Regarding `Cc1ccc(Nc2cc(C)nc(-c3ccccc3)n2)cc1`, the Potency is 7.36 µM (active).

As for `COc1ccc(NC(=O)C2C3CC/C=C\CCC32)cc1` (stereo not drawn), the Potency was 6.56 µM (active).

Regarding `COCc1cc(C)nc2sc(C(=O)Nc3ccccc3F)c(N)c12`, the Potency is 18.5 µM (active).

As to `COc1ccc(OCc2cc(C(=O)N3CCCC(O)C3)no2)c2ccccc12` (stereo not drawn), the Potency is 5.85 µM (active).

As for `CNc1nc(Nc2ccc(C)c(Cl)c2)nc(N)c1[N+](=O)[O-]`, the Potency is 3.29 µM (active).

On to `Cc1ccccc1-c1nnc(SCC(=O)N(C)C2CCCCC2)o1`, for which the Potency is 14.7 µM (active).

In the case of `Cc1cc(N)ccc1N=Nc1c(C)n(C)n(-c2ccccc2)c1=O`, the Potency was 14.7 µM (active).

Consider `CCCn1cnc2cc(NCc3ccc(Br)cc3)ccc21`, for which the Potency is 7.36 µM (active).

With `N/C(=N\OC(=O)CSc1ccccc1)c1ccc([N+](=O)[O-])cc1`, the Potency is 4.65 µM (active).

`Cc1ccc2c(c1)c1ncnc(N3CCC4(CC3)OCCO4)c1n2C`: the Potency is 7.36 µM (active).

`Clc1ccc2nc(N3CCCCC3)sc2c1`: the Potency is 2.07 µM (active).

In the case of `COc1ccc(/C(N)=N/OC(=O)Cc2cccs2)cc1`, the Potency was 6.56 µM (active).

For the molecule `O=C(Nc1ccc(Cl)cc1)c1ccc(-c2ccccn2)s1`, the Potency was 0.736 µM (active).

As for `O=C(Nc1cc2c(cc1Cl)OCCO2)c1ccco1`, the Potency is 6.56 µM (active).

For `O=C(NCc1ccccc1)c1cccc(COc2cc(Cl)ccc2Cl)c1`, the Potency was 7.36 µM (active).

`c1ccc(SCc2nc3ccccc3s2)nc1`: the Potency was 3.69 µM (active).

As to `CCCCOc1ccc(CSc2nncn2N)cc1`, the Potency is 14.7 µM (active).

Turning to `CCN(/C=N/c1sc2c(c1C#N)CCCCC2)CC`, the Potency is 3.69 µM (active).

On to `O=C(c1ccc(-c2cccc(C(F)(F)F)c2)o1)N1CCOCC1`, for which the Potency is 14.7 µM (active).

In the case of `COc1ccc(C(=O)N=c2sc3c(C)ccc(OC)c3n2C)cc1`, the Potency is 0.185 µM (active).

With `Cc1ccccc1NC(=O)c1ccc2[nH]c(C)c(C)c2c1`, the Potency is 1.31 µM (active).

In the case of `C#Cc1cccc(NC(=O)CSc2nnc(-c3ccc(C(F)(F)F)cn3)o2)c1`, the Potency was 4.14 µM (active).

Regarding `C/C(=N\NC(=O)c1nn(C)c(C)c1Br)c1cccc(NC(=O)c2ccoc2C)c1`, the Potency was 3.69 µM (active).

Regarding `CNC(=O)c1c(NC(=O)c2nc3ccccc3s2)sc2c1CCC2`, the Potency was 1.31 µM (active).

In the case of `C/C(=N\Nc1ccccc1C(=O)O)c1ccncc1`, the Potency is 8.26 µM (active).

As for `CCOc1ccc(Nc2oc(Cc3ccccc3)nc2C#N)cc1`, the Potency is 11.7 µM (active).

Turning to `CC1CCN(c2nc3ccc(C(=O)NCCCN4CCCCC4C)cc3s2)CC1` (stereo not drawn), the Potency is 0.0656 µM (active).

On to `Cc1ccccc1NC(=O)c1ccc2ccccc2c1`, for which the Potency was 5.21 µM (active).

Regarding `CCCn1ncc2c(Nc3ccc(C)c(C)c3)ncnc21`, the Potency was 4.65 µM (active).

For the molecule `C=C(C)Cn1cnc2c(oc3nc4c(cc32)CCCC4)c1=O`, the Potency was 1.17 µM (active).

For `Fc1ccc(/C=N/Nc2ncnc3nc[nH]c23)cc1F`, the Potency is 4.14 µM (active).

Turning to `O=C(Nc1ccc2c(c1)CCC2)c1cccc(F)c1`, the Potency was 4.14 µM (active).

Consider `Cc1ccccc1Nc1nc(N)nc(-c2oc3ccccc3c2C)n1`, for which the Potency was 4.65 µM (active).
